KB-3-1 cytotox: KB-3-1 parental cell cytotoxicity; KB-3-1 viability, CellTiter-Glo ATP luminescence, 72 h; Potency, µM (highest dose often 46.1 µM), most hits filed as cytotoxic; actives 1.4% (n = 400,000); note: % is set by controls: 0 for no effect and ±100 for the full control effect; nearly all actives have a fitted effect of over 60% in size
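KB-3-1 parental drug-naive adenocarcinoma cells in DMEM/10% FBS, incubated 72 h at 37 C with pin-transferred compounds across a concentration series. Viability by CellTiter-Glo luminescence; concentration-response curves fitted after normalization.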
SW480 rerep: inducers of DNA re-replication in SW480 colon cancer cells; SW480 DNA re-replication, Hoechst DNA content imaging, 48 h; Potency, µM (top dose mostly 46.1 µM), inactives show top-dose re-replication activation, hits mostly activators; actives 1.8% (n = 340,000); AID 624297; note: % of control where 0% means no effect; nearly all actives have a fitted effect of over 55% in size
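Hoechst fluorescence of nuclei (405 nm excitation, 500-530 nm emission) measured by plate-scanning imager after 48 hr compound exposure at 37 C; re-replication scored as increased number of nuclei with elevated intensity.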
MCF10A rerep: inducers of DNA re-replication in MCF 10A breast cells; MCF 10A DNA re-replication, Hoechst nuclear intensity, 48 h; Potency, µM (top dose mostly 46.1 µM), for the others: top-dose activity, positive = re-replication, usual class: activators; actives 2.9% (n = 350,000); note: % of control where 0% means no effect; nearly all actives have a fitted effect of over 50% in size
PTAP TSG101 blk: blocks PTAP/TSG101 interaction to inhibit HIV-1 budding; Potency, µM (series often up to 115 µM), for inactives: at the top dose activity change, negative = inhibition, most hits filed as inhibitors; 340,000 tested, under 10 active; Fluorescence polarization, FITC-PTAP peptide / Tsg101 binding; Q99816; active = well fitted inhibition curve with a large enough effect in the main read-out, with a control signal flat, not every such curve was filed as active; inconclusive = small, poorly fitted or top-dose-only effect, or effect the other way, or a change in a side signal; inactive = no such curve, though single readings can be large or run the other way; note: % of control where 0% means no effect
Target sequence (Q99816 whole entry, looked up): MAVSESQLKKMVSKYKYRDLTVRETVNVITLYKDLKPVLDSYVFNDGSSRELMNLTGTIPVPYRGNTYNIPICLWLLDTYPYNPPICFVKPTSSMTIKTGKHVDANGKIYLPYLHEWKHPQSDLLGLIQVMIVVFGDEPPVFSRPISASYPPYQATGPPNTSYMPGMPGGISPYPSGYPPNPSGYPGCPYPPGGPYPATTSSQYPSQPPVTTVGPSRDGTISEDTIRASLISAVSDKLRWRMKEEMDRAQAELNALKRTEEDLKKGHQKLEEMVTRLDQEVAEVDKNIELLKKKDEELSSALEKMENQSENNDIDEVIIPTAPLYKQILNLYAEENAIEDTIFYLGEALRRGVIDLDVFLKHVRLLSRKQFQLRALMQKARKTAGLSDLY
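Tsg101 binding domain (10 uM final) was mixed with compound and a FITC-labeled PTAP peptide (50 nM final) in HEPES pH 7.5 buffer with NaCl, Tween 20, EDTA and TCEP; fluorescence polarization was read after 20 min at r.t.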
PINK1 modulator: modulators of PINK1 expression; PINK1 immunofluorescence, high-content cytometry, 24 h; Potency, µM (titrated, usually from 76.6 µM), for inactives: at the top dose activation (PINK1 increase), hits mostly activators; actives 0.2% (n = 410,000); AID 624263; active = well fitted activation curve with a large enough effect; inconclusive = small, poorly fitted or top-dose-only effect; cell line not stated here; note: % of control where 0% means no effect; nearly all actives have a fitted effect of over 65% in size
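Decision-based qHTS: stable cells, 24 h exposure to five compound concentrations, CCCP as control. Fixed cells stained for PINK1 plus nuclear, mitochondrial and cell markers, cytometer read.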
KB-V1 cytotox: kills drug-selected multidrug resistant KB-V1 cells | KB-V1 MDR cells viability, CellTiter-Glo, 72 h | Potency, µM (top dose mostly 46.1 µM), actives largely listed as cytotoxic | actives 3.4% (n = 400,000); note: % is set by controls: 0 for no effect and ±100 for the full control effect; nearly all actives have a fitted effect of over 60% in size
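Readout: CellTiter-Glo luminescence, 10 min after addition. Cells: KB-V1 MDR subline, 72 h at 37 degrees C with compound. Analysis: corrected, normalized data fitted to concentration-effect curves.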
* = called active by the depositor; [ ] = another dose, or the depositor's remark. An excerpt weighted towards active compounds, which were near 6.8% of everything screened. Unless noted, calls come from the whole dose curve; as a rule, active = well fitted curve in the direction sought with a large enough effect; inconclusive = small, poorly fitted or top-dose-only effect, or another doubt; inactive = no such curve, though single readings can be large; an effect the other way counts as inactive or inconclusive. Potency is the fitted concentration of half-maximal effect.

Results for O=C(N/N=C/c1ccccn1)c1cc(C2CC2)nc2ccccc12 ?
KB-3-1 cytotox: inactive; SW480 rerep: inconclusive; MCF10A rerep: 9.3%; PTAP TSG101 blk: -0.1%; PINK1 modulator: 1.6%; KB-V1 cytotox: inactive

Results for CC(C)c1ccccc1NC(=O)CCc1nc2ccccc2s1 ?
KB-3-1 cytotox: inactive; SW480 rerep: 1.8%; MCF10A rerep: inconclusive; PTAP TSG101 blk: 0.2%; PINK1 modulator: 1.4%; KB-V1 cytotox: 18.4µM*

How did Cc1ccc(C2CC(c3ccc(NS(C)(=O)=O)cc3)=NN2C(=O)c2ccco2)cc1 (stereo not given) do in these assays?
KB-3-1 cytotox: inactive; SW480 rerep: -0.9%; MCF10A rerep: -0.8%; PTAP TSG101 blk: 2.7%; PINK1 modulator: -3.4%; KB-V1 cytotox: inactive

Results for C=CC(C)(C)c1c2occc2c(O)c2ccc(=O)oc12 ?
KB-3-1 cytotox: inactive; SW480 rerep: inconclusive; MCF10A rerep: inconclusive; PTAP TSG101 blk: -3.3%; PINK1 modulator: inconclusive; KB-V1 cytotox: inactive

Results for COc1ccc(C(=O)Nc2ccc3c(c2)nc2n3CCSC2)cc1 ?
KB-3-1 cytotox: inconclusive; SW480 rerep: -0.3%; MCF10A rerep: 1.8%; PTAP TSG101 blk: -0.8%; PINK1 modulator: -4.0%; KB-V1 cytotox: inconclusive

How did O=c1[nH]c(CSc2nc3ccccc3s2)nc2ccccc12 do in these assays?
KB-3-1 cytotox: inactive; SW480 rerep: 2.1%; MCF10A rerep: inconclusive; PTAP TSG101 blk: -5.0%; PINK1 modulator: 2.9%; KB-V1 cytotox: inactive

Results for COc1ccc(CC(=O)NCC2CCCCC2)cc1OC ?
KB-3-1 cytotox: inactive; SW480 rerep: 5.8µM*; MCF10A rerep: 0.8%; PTAP TSG101 blk: -4.4%; PINK1 modulator: 4.8%; KB-V1 cytotox: inactive

How did O=C(CSc1ncnc2c1oc1ccccc12)N1CCCc2ccccc21 do in these assays?
KB-3-1 cytotox: inactive; SW480 rerep: -5.8%; MCF10A rerep: 0.1%; PTAP TSG101 blk: -5.3%; KB-V1 cytotox: inactive

What do the screens show for `COc1ccc(CCNC(=O)c2cc(-c3ccccc3)nc3ccccc23)cc1OC`?
KB-3-1 cytotox: inactive; PINK1 modulator: 0.0%; KB-V1 cytotox: 23.1µM*

What do the screens show for `CSc1nnc(CNC(=O)/C=C/c2ccccc2Cl)n1-c1ccc(F)cc1`?
PINK1 modulator: 0.4%

What do the screens show for `CCn1ccnc1CN(C)Cc1cn(-c2cccc(C)c2)nc1-c1cccc(F)c1`?
KB-3-1 cytotox: inconclusive; SW480 rerep: inconclusive; MCF10A rerep: 5.8µM*; PTAP TSG101 blk: -5.2%; PINK1 modulator: -1.0%; KB-V1 cytotox: inconclusive

How did COc1cc(C2c3cc4c(cc3OC(NNC(N)=O)C2C)OCO4)cc(OC)c1OC (stereo not given) do in these assays?
KB-3-1 cytotox: 0.517µM*; SW480 rerep: 1.3µM*; MCF10A rerep: 0.731µM*; PTAP TSG101 blk: -8.4%; PINK1 modulator: 5.2%; KB-V1 cytotox: 7.31µM*

How did COc1cc(OC)c(NC(=O)c2cc(C(C)=O)n3ccccc23)cc1Cl do in these assays?
KB-3-1 cytotox: inactive; PINK1 modulator: 0.1%; KB-V1 cytotox: inactive

How did C=CC(C)(C)c1c(O)c(CC=C(C)C)c(O)c2c(=O)c3ccc(O)c(O)c3oc12 do in these assays?
KB-3-1 cytotox: inconclusive; SW480 rerep: inconclusive; MCF10A rerep: 23.1µM*; PTAP TSG101 blk: -6.1%; PINK1 modulator: inconclusive; KB-V1 cytotox: inconclusive

Results for Cn1nnnc1Sc1ncnc2scc(-c3ccc[nH]3)c12 ?
KB-3-1 cytotox: inconclusive; SW480 rerep: inconclusive; MCF10A rerep: inconclusive; PINK1 modulator: 1.8%; KB-V1 cytotox: inconclusive

Results for COc1ccccc1-c1ccc(C(=O)NCCN2CCOCC2)c(N2CCN(c3ccccc3F)CC2)n1 ?
PINK1 modulator: 1.4%

How did COc1ccc(/C=C/C(=O)c2ccccc2O)cc1 do in these assays?
KB-3-1 cytotox: inactive; SW480 rerep: 0.103µM*; MCF10A rerep: 10.0%; PINK1 modulator: 0.1%; KB-V1 cytotox: inactive

Results for O=C(Nc1ccc2c(c1)OCO2)C1Cc2c(-c3ccc4c(c3)OCO4)ccnc2O1 (stereo not given) ?
KB-3-1 cytotox: inconclusive; PINK1 modulator: 1.9%; KB-V1 cytotox: 8.2µM*

How did COCCn1c(=O)c(-c2ccc(Cl)cc2)nc2cnc(N3CCNCC3)nc21 do in these assays?
PINK1 modulator: -1.0%

Results for CCOc1ccccc1N1C(=O)CC(Sc2n[nH]c(-c3ccccc3)n2)C1=O (stereo not given) ?
KB-3-1 cytotox: inactive; SW480 rerep: inconclusive; MCF10A rerep: 14.6µM*; PTAP TSG101 blk: -0.5%; PINK1 modulator: -2.1%; KB-V1 cytotox: inactive

What do the screens show for `CCOc1ccc(-c2ccc(SCC(=O)Nc3nnc(CC)s3)nn2)cc1`?
KB-3-1 cytotox: inactive; SW480 rerep: 0.1%; MCF10A rerep: 3.3%; PTAP TSG101 blk: -0.1%; PINK1 modulator: 1.4%; KB-V1 cytotox: inactive

What do the screens show for `O=C(Nc1cccc(Cl)c1N1CCCC1)c1cc2ccccc2o1`?
KB-3-1 cytotox: inactive; SW480 rerep: -6.6%; MCF10A rerep: 20.6µM*; PTAP TSG101 blk: -5.4%; PINK1 modulator: 16.2%; KB-V1 cytotox: inactive

What do the screens show for `COc1ccc(N2CCN(C(=O)CSc3nnnn3-c3ccc4c(c3)OCCO4)CC2)cc1`?
KB-3-1 cytotox: inactive; SW480 rerep: -1.1%; MCF10A rerep: 16.4µM*; PTAP TSG101 blk: -4.3%; KB-V1 cytotox: 20.6µM*

Results for CCCn1c(NC(=O)C2CCN(S(=O)(=O)c3cccs3)CC2)nc2ccccc21 ?
KB-3-1 cytotox: 23.1µM*; SW480 rerep: 12.8%; MCF10A rerep: inconclusive; PTAP TSG101 blk: -8.1%; PINK1 modulator: 1.0%; KB-V1 cytotox: inconclusive

What do the screens show for `COCC(=O)Nc1cc(C(=O)NC2CCc3ccccc32)c2c(c1)nc(-c1ccncc1)n2C` (stereo not given)?
PINK1 modulator: 0.2%

What do the screens show for `Cc1ccc(C(=O)N2CCc3cc(CNS(=O)(=O)c4ccc(Cl)s4)ccc32)cc1`?
PINK1 modulator: 4.0%

Bioassay records (PubChem)
